# From ChEMBL document CHEMBL3988442, “University of Dundee, Small-Polar-MMV Screening Library” (2021)
# Among all 48,000 compounds or so, about 13,000 (27%) showed an effect of 50% or more. The list shows a part of the results.
# Tested on: Wolbachia pipientis
# Experiment: Anti-Wolbachia Cell-Based Screen
# Format: functional
# Design: scale not given: in the data most compounds retested in dose-response had high values
# Conditions: 5 µM
row,Structure (SMILES),Percent Effect [%]
1,CCN(CC)c1ccc(NS(=O)(=O)c2cnn(C)c2)cn1,-7.679
2,Cc1nc(-n2cnnc2)ccc1-c1cccc2c1CCNC2,-4.509
3,C=C/C=c1\c(=C/C)oc2c(NCc3ccccc3)nc(C)nc12,116.4
4,F[C@@H]1CN(CC2CC2)C[C@@H]1OCc1nc2ccccc2[nH]1,-1.846
5,COc1ccccc1Oc1ncccc1CNC(=O)[C@H](N)CC(C)(C)C,-16.84
6,O=C(CC1CC1)N1CCC2(CCCN(CCOc3ccccc3)C2)C1.O=C(O)C(F)(F)F (stereo not given),117.3
7,CCC1CCCCN1C(=O)CCn1cnc2sccc2c1=O (stereo not given),3.224
8,Cc1csc(NC(=O)NCCCN2CCC(C(N)=O)CC2)n1,96.37
9,O=C(NC1CC1)[C@H]1CN(Cc2ccc3c(c2)OCO3)C[C@H]2OCC[C@@H]12.O=C(O)C(F)(F)F,-14.17
10,Cc1cc(C(=O)N2CCn3nc(C(=O)NC4CC4)cc3C2)nc(C)n1,5.79
11,CC(C)c1nc2c(n1C)CCN(CC(=O)Nc1ccncc1)C2,127.6
12,CCn1c(C(=O)N2CCN(CC(C)O)CC2)cc2ccccc21 (stereo not given),-3.08
13,O=C(CCCn1ccnc1)NC1CCCN(c2ccccc2Cl)C1 (stereo not given),86.14
14,COc1ccc(-c2cccc(CC3(C(=O)O)CCOCC3)c2)cc1,106.8
15,O=C(Cc1ccc(-c2ccccc2)cc1)N1CCOCC(O)C1 (stereo not given),-43.76
16,CN(Cc1ccco1)[C@@H]1CN(Cc2ccc(F)cc2)C[C@@H]2CCCO[C@@H]21.O=C(O)C(F)(F)F.O=C(O)C(F)(F)F,20.99
17,N#CCCN(Cc1cccnc1)C(=O)c1ccc(-n2cnnn2)cc1,12.89
18,Cc1nc(CCC(=O)NC2CCC2)cc(C2CCCNC2)n1 (stereo not given),108.9
19,Cc1cc(NC2CCN(CC3CCCO3)CC2)n2nc(C)c(C)c2n1 (stereo not given),11.1
20,CN1CCN(Cc2cnc3n2CCN(C(=O)c2ccoc2)C3)CC1,1.07
21,N#Cc1cc(S(N)(=O)=O)ccc1NC1CCc2ccc(F)cc21 (stereo not given),-1.199
22,Cc1nc(NC(=O)C(C)N2CCN(c3cnccn3)CC2)sc1C (stereo not given),1.711

row,Structure (SMILES),Percent Effect [%]
1,CC(C)Nc1nc(N2CCCC2)nc2c1CN(S(C)(=O)=O)CC2,105.6
2,O=C(CN1C(=O)CCCc2sccc21)NC1CCc2nccn2C1 (stereo not given),-8.511
3,Cc1nn(C)c(C)c1C(=O)N1CCN(C(=O)CCC2CCCCC2)CC1,-21.72
4,COc1cc(OC)cc(-c2noc(CN)n2)c1,-5.186
5,CN(CCN1CCCC1)c1nccc(N2CCN[C@H]3CS(=O)(=O)C[C@H]32)n1,-5.82
6,COc1ccc(C(C(=O)O)N2CCC(O)(c3cccnc3)CC2)cc1F (stereo not given),-17.65
7,O=C(NCCNc1ccc(C(F)(F)F)cn1)c1cncc(Br)c1,0.7864
8,Cl.O=C(CN1CCC[C@H]1C(=O)O)NCCOc1cccc(Cl)c1,-9.308
9,CCn1nnnc1-c1cccc(NC(=O)CCn2cc(C)cn2)c1,2.601
10,CNc1cc2c(nn1)CCN(C(=O)c1ccc(-n3cccn3)nc1)C2,108.2
11,CNC(=O)[C@@H](c1ccccc1OC)N1CCC[C@H]1C(=O)NC1CC1.Cl,-3.931
12,CSCC[C@H](NC(=O)Cn1ccc2c(Cl)cccc21)C(=O)O,2.833
13,c1cnc(NCc2noc3c2CN(c2cnccn2)CC3)nc1,99.25
14,O=C(Cc1ccsc1)N1CCN(CC2CC2)c2ncccc2C1.O=C(O)C(F)(F)F,-24.66
15,O=C(O)c1csc(S(=O)(=O)Nc2cccc(OC(F)F)c2)c1,-1.91
16,CCn1c(CN2CCN(CC(N)=O)CC2)nc2c(F)cccc21,-7.265
17,CC(NC(=O)Cc1ccccc1F)C(=O)N1CCS(=O)(=O)CC1 (stereo not given),-3.92
18,O=c1cc(Cn2ccnc2)nc2n1CCCN(S(=O)(=O)C1CC1)C2,102.1
19,COCC1c2c(cnn2C)CCN1C(=O)c1cscn1.O=C(O)C(F)(F)F (stereo not given),127.3
20,CNC(=O)C1Cc2ccccc2CN1CCCc1ccccc1 (stereo not given),-8.054
21,O[C@@H]1C[C@H]2CN(Cc3ccsc3)[C@@H](Cc3ccccc3)CN2C1,108.5
22,COCCCN(Cc1ccncc1)C(=O)CSc1ccc(F)cc1,-0.07203

row,Structure (SMILES),Percent Effect [%]
1,CC(Cn1ccnc1)NC(=O)NCCNC(=O)C(C)C (stereo not given),-18.32
2,CCNc1cc2c(nn1)CCN(C(=O)c1ccc(CNC(C)=O)o1)C2,-5.342
3,CN(C)C(C(=O)N1CC(Oc2ccccc2F)C1)c1ccccc1F (stereo not given),-4.147
4,CCOCC(O)CN1CCN(C(=O)CC(C)(C)C)CC1 (stereo not given),2.808
5,Cc1nn(C)c(C)c1C1CCCN1c1ncnc2[nH]ccc12 (stereo not given),1.551
6,Cc1ccccc1N1CCN(C(=O)Cn2ccnc2)CC1=O,-5.789
7,COCCN1Cc2ccnn2CC(COCc2cccnc2)C1 (stereo not given),-11.51
8,Cc1nccn1-c1ccc(CN2CC3C[C@@H](O)CN3C[C@@H]2C)cc1 (stereo not given in full),108
9,Oc1nc(N2CCOCC2)nc2c1CCN(Cc1ccc(F)cc1)CC2,116.9
10,Cc1cc(F)c(S(=O)(=O)NCCCN2CCC(O)CC2)cc1F,7.324
11,Cn1c(CN2CCC(O)CC2)nnc1C1CCCN(C(=O)C2CNC2)C1 (stereo not given),15.55
12,CC(c1ccc(Cl)cc1)N1CCN(CCCS(N)(=O)=O)CC1 (stereo not given),8.4
13,Cc1nn(C)c(C)c1CCNC(C)c1ccc(-n2ccnc2C)cc1 (stereo not given),-1.532
14,O=C(c1ccccc1F)N1CCN(c2ccc(-n3cccc3)nn2)CC1,-6.21
15,CSCc1noc(CNC(=O)c2cc(C)c(C)[nH]c2=O)n1,-3.67
16,Cc1cncc(CN2C[C@@H](O)[C@H](Oc3ccccc3)C2)c1,132.9
17,c1ccc(-c2nc(CN3CCn4c(nnc4C4CC4)C3)cs2)cc1,1.064
18,Cc1cc(C)nc(Nc2cc(C)nc(C3CCN(C(=O)CO)C3)n2)n1 (stereo not given),114
19,CC(C)c1n[nH]c(C(=O)Nc2ccccn2)c1Br,113.3
20,CC(N1CCN(C(=O)NCc2cccc(C#N)c2)CC1)C(F)(F)F (stereo not given),-0.6976
21,O=S(=O)(NCc1cccnc1OC1CCCC1)N1CCOCC1,-7.047
22,NC(=O)c1cnc(NC2CCN(c3ccccn3)CC2)c(Cl)c1,-2.297

row,Structure (SMILES),Percent Effect [%]
1,CN1CCOC(CN(C(=O)CC2CCCC2)c2nccs2)C1 (stereo not given),-0.02384
2,Cc1ccc(F)c(OC2CCCN(c3cnn(C)c3)C2=O)c1 (stereo not given),-6.274
3,CC(C)(C)NC(=O)CN1CCCN(c2ccc(C#N)cn2)CC1,24.81
4,N#Cc1ccc(Cn2cncn2)c(F)c1,-14.63
5,CCN(C)C(=O)c1ccc(N(C)Cc2cc(-c3ccncc3)no2)nc1,-25.61
6,Cc1cc(CC(=O)NC2CCCN(c3ccccc3F)C2=O)n[nH]1 (stereo not given),95.19
7,CCOC(=O)[C@]12CCCN(Cc3cccs3)C[C@H]1CN(CCOC)C2.O=C(O)C(F)(F)F.O=C(O)C(F)(F)F,131.5
8,O=C(c1ccoc1)N1CCc2ncnc(NCc3ccccn3)c2CC1,2.356
9,COCCCNc1c(-c2ccccc2)c(=O)c1=O,111.1
10,O=C(Cn1cc(C(=O)O)ccc1=O)NCc1ccc(F)c(Cl)c1,13.7
11,COC(=O)CC1C(=O)NCCN1c1nc2c(s1)c(C)nn2C (stereo not given),-2.847
12,O=C(NC1CCC1)[C@H]1CCS(=O)(=O)[C@@H]2CN(CCc3ccccc3)C[C@H]12.O=C(O)C(F)(F)F,0.08141
13,COc1cccc(S(=O)(=O)N2C[C@@H](O)[C@H](N(C)C)C2)c1,179.9
14,Cc1ccc(S(=O)(=O)Nc2ccc(=O)n(C)c2)cc1,-12.63
15,Cc1nc(CNC(=O)NCC(O)c2ccc(F)c(F)c2)cs1 (stereo not given),9.084
16,N#Cc1cn(CCCN2CCc3ccccc3C2)c(=O)[nH]c1=O,-8.057
17,O=C(N1CCCC1)N1Cc2nccn2CC(COc2cccnc2)C1.O=C(O)C(F)(F)F (stereo not given),96.45
18,O=C(NCCc1nnc2n1CCC2)NCC1(c2ccccc2)CC1,95.51
19,CN(C)C[C@@H]1CN(C(=O)Cc2ccccc2)C[C@@H]1CO,-32.78
20,COc1cc(CN(CCCN(C)C)Cc2ccccn2)cc2c1OCO2.O=C(O)CC(O)(CC(=O)O)C(=O)O,126.3
21,CC(C)c1nnc2n1CCN(C(=O)c1ccc(OCC3CC3)cc1)C2,5.374
22,CN(Cc1ccco1)Cc1cncc2c1CCN(c1ncccn1)C2.Cl.Cl,2.734

row,Structure (SMILES),Percent Effect [%]
1,CN1CCc2c(c(COc3cncnc3)nn2CC2CC2)C1.O=C(O)C(F)(F)F,-14.06
2,O=C1CC(CNc2cncc(Br)c2)c2ccccc2N1 (stereo not given),11.7
3,CC(=O)N1CCC(NC(=O)Cc2csc(C(C)(C)C)n2)CC1,-8.702
4,Cc1nc(CNCC2CCCN2c2cccnn2)cs1 (stereo not given),-2.276
5,O=c1[nH]c(C2CCOC2)nc2ccc(Br)cc12 (stereo not given),-44.09
6,Cc1ccnc(Cn2cc(-c3cccc(C(C)N(C)C)c3)nn2)c1 (stereo not given),12.93
7,Cc1cc(N2CCOC(C(F)(F)F)C2)nc(-c2ccccc2)n1 (stereo not given),4.501
8,Cc1ccc(CN2CCN(Cc3ccc4nonc4c3)CC2=O)cc1,-11.42
9,CC(C)c1cc(C(=O)N2CCN(CC3CC3)[C@@H]3CS(=O)(=O)C[C@@H]32)no1,5.38
10,CC(C)(C)NS(=O)(=O)c1cc(NC(=O)C2CC2)ccc1F,-6.714
11,CN(C)C(=O)N1CCN(C)c2ncccc2C1,5.475
12,O=C(NC1CCCc2c1[nH]c1ccc(F)cc21)c1n[nH]c2c1CCC2 (stereo not given),132.4
13,O=C1OCCN1Cc1ccc(C(F)(F)F)cc1F,-29.22
14,Cc1cncc(C(=O)N2CCCCC2c2nc[nH]n2)c1 (stereo not given),2.614
15,Cc1ccc(S(=O)(=O)N2CCC(Cn3cc(C(C)(C)N)nn3)CC2)s1,-17.3
16,CC(NC(=O)c1cccs1)C(=O)NS(=O)(=O)Cc1ccc(C#N)cc1 (stereo not given),0.007489
17,CCC(C)N(Cc1sccc1C)C(=O)c1cc(N)ccn1 (stereo not given),107.3
18,c1ccc2sc(N3CCCC4(CCOC4)C3)nc2c1 (stereo not given),-24.88
19,COc1ccc(CN2C[C@@H]3COC[C@@H](N4CCN(C)CC4)[C@@H]3C2)cc1.O=C(O)C(F)(F)F.O=C(O)C(F)(F)F.O=C(O)C(F)(F)F,13.92
20,Cc1cccc(CN2CCc3c(nc(N4CCC(C)CC4)[nH]c3=O)C2)n1,-8.966
21,CCS(=O)(=O)N1C[C@@H](OCc2cccnc2)[C@H]2OCCC[C@H]21.O=C(O)C(F)(F)F,-26.44
22,Cc1cc(C)nc(N2CC=C[C@H]2C(=O)NCc2ccc3c(c2)OCO3)n1,114.7
